In PubChem BioAssay (NCI):
The panel holds about 79,000 compounds, 15% with a hit somewhere; the sample as a whole holds those more often. Calls of active or inactive are those of the source. Cut-off read from the data, not from the text of the source: active = growth inhibition above about 70%; inactive = the rest.

What was measured:
[1] = NCI Yeast Anticancer Drug Screen. Data for the rad52 strain (AID 147);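 note: 0% = growth of vehicle-treated control cultures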; conditions: S. cerevisiae rad52 mutant growth inhibition, stronger effect = higher value
In short: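 Compounds are applied to a genetically defined yeast strain lacking normal DNA damage repair, and inhibition of growth is expressed relative to cultures given vehicle only.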

[2] = NCI Yeast Anticancer Drug Screen. Data for the wt1 strain (AID 149);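 note: 0% = growth of vehicle-treated wt1 cultures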; conditions: S. cerevisiae wt1 strain (SPY 50644) growth inhibition, stronger effect = higher value
In short: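 Readout: yeast growth inhibition, normalised to vehicle controls, in the wt1 strain exposed to test compounds.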

[3] = NCI Yeast Anticancer Drug Screen. Data for the rad50EPP+ strain (AID 151);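 note: 0% = growth of vehicle-treated control cultures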; conditions: S. cerevisiae rad50 mutant strain, stronger effect = higher value
In short: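 Compounds were applied to the rad50EPP+ yeast strain, which bears a defined DNA repair alteration, and growth inhibition was determined relative to vehicle-treated cultures.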

[4] = NCI Yeast Anticancer Drug Screen. Data for the mgt1 strain (AID 153); conditions: S. cerevisiae mgt1 mutant growth inhibition, stronger effect = higher value
In short: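 Strain: mgt1 yeast, one of a set carrying defined DNA damage repair or cell cycle control alterations. Compound-treated growth compared with vehicle.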

[5] = NCI Yeast Anticancer Drug Screen. Data for the rad50 strain (AID 155);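 note: 0% = growth of vehicle-only cultures of the same strain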; conditions: S. cerevisiae rad50 strain growth inhibition, stronger effect = higher value
In short: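 Compounds were tested on a yeast strain with an engineered DNA damage repair alteration; the reported value is growth inhibition normalised to vehicle treatment.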

[6] = NCI Yeast Anticancer Drug Screen. Data for the mec2-1 strain (AID 157); conditions: S. cerevisiae mec2-1 strain, stronger effect = higher value
In short: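 Strain: mec2-1 (DNA repair/cell cycle alteration). Compound exposure, then growth measured; inhibition expressed relative to vehicle.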

[7] = NCI Yeast Anticancer Drug Screen. Data for the rad14 strain (AID 159);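 note: 0% = growth of vehicle-treated control cultures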; conditions: S. cerevisiae rad14 strain growth inhibition, stronger effect = higher value
In short: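 Compound-treated yeast with a defined DNA-repair lesion; growth inhibition normalised to vehicle-treated cultures.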

[8] = NCI Yeast Anticancer Drug Screen. Data for the sgs1 mgt1 strain (AID 161);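 note: 0% = growth of cultures given vehicle only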; conditions: S. cerevisiae sgs1 mgt1 strain, stronger effect = higher value
In short: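 Inhibition of yeast growth, normalised to vehicle-treated controls, is reported for a strain bearing genetic alterations in DNA damage repair.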

[9] = NCI Yeast Anticancer Drug Screen. Data for the CLN2oe strain (AID 163);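 note: 0% = growth of vehicle-only control cultures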; conditions: S. cerevisiae CLN2oe strain, stronger effect = higher value
In short: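 Growth of a genetically modified yeast strain is measured after compound exposure and compared with cultures given vehicle alone.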

[10] = NCI Yeast Anticancer Drug Screen. Data for the cln2 rad14 strain (AID 165);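 note: 0% = growth equal to vehicle treated cultures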; conditions: S. cerevisiae cln2 rad14 strain, stronger effect = higher value
In short: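 Compounds are applied to the cln2 rad14 yeast strain, and growth is then compared with that of vehicle-treated cultures to give inhibition.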

[11] = NCI Yeast Anticancer Drug Screen. Data for the bub3 strain (AID 167); conditions: S. cerevisiae bub3 mutant strain, stronger effect = higher value
In short: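 Growth of a checkpoint-deficient yeast mutant is measured after compound exposure. Values represent inhibition relative to vehicle.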

[12] = NCI Yeast Anticancer Drug Screen. Data for the wt2 strain (AID 169);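 note: 0% = growth of vehicle-treated yeast cultures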; conditions: S. cerevisiae wt2 strain growth inhibition, stronger effect = higher value
In short: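 This strain belongs to a panel of yeast strains with defined genetic alterations in DNA damage repair or cell cycle control. Compounds are applied, and growth inhibition is measured against vehicle-treated cultures.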

[13] = NCI Yeast Anticancer Drug Screen. Data for the mlh1 strain (AID 171);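 note: 0% = growth of vehicle-treated control cultures of the same strain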; conditions: S. cerevisiae mlh1 strain growth inhibition, stronger effect = higher value
In short: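 Growth of the mutant yeast strain after compound exposure, expressed as inhibition relative to vehicle-only controls.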

[14] = NCI Yeast Anticancer Drug Screen. Data for the sgs1 strain (AID 173);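 note: 0% = growth of vehicle-only control cultures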; conditions: S. cerevisiae sgs1 mutant, stronger effect = higher value
In short: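 Growth of a yeast strain bearing a defined genetic alteration is measured after compound treatment. Inhibition is expressed relative to vehicle-only controls.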

[15] = NCI Yeast Anticancer Drug Screen. Data for the mlh1 rad18 strain (AID 175); conditions: S. cerevisiae mlh1 rad18 strain growth inhibition, stronger effect = higher value
In short: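 Read-out is yeast growth inhibition, calculated against vehicle-only controls. The compound was applied to a strain engineered with DNA damage repair alterations.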

[16] = NCI Yeast Anticancer Drug Screen. Data for the rad18 strain (AID 177); conditions: S. cerevisiae rad18 mutant growth inhibition, stronger effect = higher value
In short: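 Growth of the mutant yeast strain after compound exposure, normalised to vehicle-only cultures.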

[17] = at 5.0 µM (retest, dose inferred, filed as 0.5)
[18] = at 50.0 µM (retest, dose inferred, filed as 5.0)

Measured: growth inhibition

COc1ccc([N+](=O)[O-])c2c(NCCCN(C)C)c3ccccc3nc12
inactive: [1]; at 1.2 µM 15% | [1]; at 3.7 µM 30% | [1]; at 11.0 µM 58% | [2]; at 1.2 µM 1% | [2]; at 3.7 µM 1% | [2]; at 11.0 µM 3% | [2]; at 33.0 µM 9% | [2]; at 100.0 µM 23% | [3]; at 1.2 µM -3% | [3]; at 3.7 µM 3% | [3]; at 11.0 µM 13% | [3]; at 33.0 µM 22% | [3]; at 100.0 µM 45% | [4]; at 1.2 µM 2% | [4]; at 3.7 µM 2% | [4]; at 11.0 µM 6% | [4]; at 33.0 µM 10% | [4]; at 100.0 µM 42% | [5]; at 1.2 µM 5% | [5]; at 3.7 µM -1% | [5]; [17] 16% | [5]; at 11.0 µM 11% | [5]; at 33.0 µM 50% | [5]; at 50.0 µM 49.1% | [6]; at 1.2 µM 4% | [6]; at 3.7 µM 4% | [6]; [17] -3% | [6]; at 11.0 µM 12% | [6]; at 33.0 µM 47% | [6]; at 50.0 µM 12.9% | [7]; at 1.2 µM 4% | [7]; at 3.7 µM 10% | [7]; at 11.0 µM 29% | [8]; [17] 5% | [8]; at 50.0 µM 46.8% | [9]; at 1.2 µM -3% | [9]; at 3.7 µM 3% | [9]; at 11.0 µM 2% | [9]; at 33.0 µM 8% | [9]; at 100.0 µM 25% | [10]; [17] 42% | [10]; at 50.0 µM 66.2% | [11]; at 1.2 µM -2% | [11]; at 3.7 µM -2% | [11]; at 11.0 µM -4% | [11]; at 33.0 µM 1% | [11]; at 50.0 µM -29% | [11]; at 100.0 µM 9% | [12]; at 1.2 µM 1% | [12]; at 3.7 µM 2% | [12]; at 11.0 µM 5% | [12]; at 33.0 µM 17% | [12]; at 100.0 µM 38% | [13]; at 1.2 µM 0% | [13]; at 3.7 µM 2% | [13]; at 11.0 µM 4% | [13]; at 33.0 µM 19% | [13]; at 100.0 µM 45% | [14]; at 1.2 µM 12% | [14]; at 3.7 µM 31% | [14]; at 11.0 µM 56% | [15]; [17] 7% | [15]; at 50.0 µM 68.5% | [16]; at 1.2 µM 62%
active: [1]; at 33.0 µM 72% | [1]; at 100.0 µM 89% | [5]; [18] 90% | [5]; at 100.0 µM 71% | [6]; [18] 99% | [6]; at 100.0 µM 85% | [7]; at 33.0 µM 80% | [7]; at 100.0 µM 94% | [8]; [18] 79% | [10]; [18] 98% | [11]; [17] 91% | [11]; [18] 100% | [14]; at 33.0 µM 83% | [14]; at 100.0 µM 90% | [15]; [18] 98% | [16]; at 3.7 µM 82% | [16]; at 11.0 µM 90% | [16]; at 33.0 µM 93% | [16]; at 100.0 µM 95%

COC(=O)NC1C(C)OC(OC2C/C=C(/C)C3C=CC4C(OC5CC(OC6CC(O)C(OC7CC(O)C(OC)C(C)O7)C(C)O6)C(O)C(C)O5)C(C)CC(C)C4C3(C)/C(O)=C3\C(=O)OC4(CC(C)C(CO)=CC4/C=C\2C)C3=O)CC1(C)[N+](=O)[O-] (stereo unspecified)
inactive: [1]; at 1.2 µM 15% | [1]; at 3.7 µM 40% | [1]; at 11.0 µM 41% | [1]; at 33.0 µM 38% | [1]; at 100.0 µM 21% | [2]; at 1.2 µM 10% | [2]; at 3.7 µM 22% | [2]; at 11.0 µM 20% | [2]; at 33.0 µM 22% | [2]; at 100.0 µM 10% | [3]; at 1.2 µM 10% | [3]; at 3.7 µM 8% | [3]; at 11.0 µM 11% | [3]; at 33.0 µM 5% | [3]; at 100.0 µM 11% | [4]; at 1.2 µM -7% | [4]; at 3.7 µM 2% | [4]; at 11.0 µM -1% | [4]; at 33.0 µM 8% | [4]; at 100.0 µM 7% | [5]; at 1.2 µM 5% | [5]; at 3.7 µM 16% | [5]; [17] 23% | [5]; at 11.0 µM 22% | [5]; at 33.0 µM 21% | [5]; [18] 40% | [5]; at 50.0 µM 5.7% | [5]; at 100.0 µM 16% | [6]; at 1.2 µM 2% | [6]; at 3.7 µM -5% | [6]; [17] 9% | [6]; at 11.0 µM -4% | [6]; at 33.0 µM 5% | [6]; [18] 34% | [6]; at 50.0 µM -7.4% | [6]; at 100.0 µM -3% | [7]; at 1.2 µM 13% | [7]; at 3.7 µM 19% | [7]; at 11.0 µM 14% | [7]; at 33.0 µM 16% | [7]; at 100.0 µM 13% | [8]; [17] 13% | [8]; [18] 27% | [8]; at 50.0 µM 9.1% | [9]; at 1.2 µM 27% | [9]; at 3.7 µM 15% | [9]; at 11.0 µM 20% | [9]; at 33.0 µM 18% | [9]; at 100.0 µM 28% | [10]; [17] 44% | [10]; [18] 33% | [10]; at 50.0 µM 14.8% | [11]; at 1.2 µM 22% | [11]; at 3.7 µM 19% | [11]; [17] 34% | [11]; at 11.0 µM 13% | [11]; at 33.0 µM 9% | [11]; [18] 26% | [11]; at 50.0 µM 10.7% | [11]; at 100.0 µM 9% | [12]; at 1.2 µM -42% | [12]; at 3.7 µM -37% | [12]; at 11.0 µM -47% | [12]; at 33.0 µM -30% | [12]; at 100.0 µM -21% | [13]; at 1.2 µM -4% | [13]; at 3.7 µM 5% | [13]; at 11.0 µM 3% | [13]; at 33.0 µM 3% | [13]; at 100.0 µM -2% | [14]; at 1.2 µM 0% | [14]; at 3.7 µM -8% | [14]; at 11.0 µM -15% | [14]; at 33.0 µM -13% | [14]; at 100.0 µM -10% | [15]; [17] 27% | [15]; [18] 65% | [15]; at 50.0 µM 10.6% | [16]; at 1.2 µM 1% | [16]; at 3.7 µM 17% | [16]; at 11.0 µM 14% | [16]; at 33.0 µM 14% | [16]; at 100.0 µM 13%
